Data as given in the supplement of paper PMC6555819.

What was measured:
Test in all cases: PBM binding z-score (relative to random genomic background probes); higher = stronger binding; sequences stand for … in GC…GCGATTGACAGCGTAGAATGAAGG
[1] = tested on: FXR:RXRa (NR concentration 270 nM, RXRa partner concentration 90 nM)
In short: (§1)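 Binding z-scores take random background probes as their reference. They come from custom Agilent 4×180K protein-binding microarrays incubated 1 h with ligand-free nuclear receptor dimers, with antibodies against each partner (one per run) detecting binding. Scanned fluorescence was regression-normalized.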

[2] = tested on: LXRa:RXRa (NR concentration 270 nM, RXRa partner concentration 90 nM)
In short: as §1

[3] = tested on: LXRa homodimer (NR concentration 270 nM)
In short: as §1

[4] = tested on: LXRb:RXRa (NR concentration 270 nM, RXRa partner concentration 90 nM)
In short: as §1

[5] = tested on: LXRb homodimer (NR concentration 270 nM)
In short: as §1

[6] = tested on: PPARa:RXRa (NR concentration 270 nM, RXRa partner concentration 90 nM)
In short: as §1

[7] = tested on: PPARg:RXRa (NR concentration 180 nM, RXRa partner concentration 90 nM)
In short: as §1

[8] = tested on: PPARg:RXRa 270nM:90nM, anti-RXR (NR concentration 270 nM, RXRa partner concentration 90 nM)
In short: as §1

[9] = tested on: PPARg:RXRa 30nM:10nM, anti-RXR (NR concentration 30 nM, RXRa partner concentration 10 nM)
In short: as §1

[10] = tested on: PPARg:RXRa 90nM:30nM, anti-RXR (NR concentration 90 nM, RXRa partner concentration 30 nM)
In short: as §1

Sequence | PBM binding z-score [1] | PBM binding z-score [2] | PBM binding z-score [3] | PBM binding z-score [4] | PBM binding z-score [5] | PBM binding z-score [6] | PBM binding z-score [7] | PBM binding z-score [8] | PBM binding z-score [9] | PBM binding z-score [10]
GCTCGGAGGACCAGGTCAGAGCTTTGTCCGTAGA | 0.0133 | -0.0636 | -0.562 | -0.241 | -1.47 | 0.776 | -0.725 | -0.204 | -1.11 | -0.616
GCGACTGGGGCATCAGCAGGTTACCATAACTTAA | 0.0865 | 0.156 | 0.0275 | 0.704 | -0.886 | 1.33 | 1.21 | 1.03 | 0.757 | 0.397
CCGACTGGGACAAGGTTACCATAACGCACAGCCA | 0.29 | 0.604 | -0.141 | 0.507 | -0.706 | 1.49 | 1.92 | 2.18 | 0.494 | 1.59
TCGAGTAGGTTAGTCGGGGCATTCAACCAACATA | 0.19 | 0.112 | 0.0145 | 0.776 | -0.298 | 0.929 | 0.00295 | 1.16 | 1.41 | 1.11
TCTTGTAGATCAGCGGGTTAAGAAAGCTGGCCAA | 0.495 | 0.126 | -0.31 | 0.0907 | 0.392 | 0.933 | -0.329 | 1.16 | 2.52 | 1.99
CAAGCTAGGTCACGAAAGGTCAAAGTCGAATGAC | 7.45 | 8.14 | 8.09 | 7.63 | 2.75 | 6.5 | 7.39 | 7.14 | 4.23 | 6.31
CCTATTAGTTGGCCATAAGGGCAACCGAAGCTCG | 0.403 | 0.0422 | -0.122 | -0.00443 | -0.0843 | 0.154 | 0.332 | 0.665 | -0.257 | 0.493
ACTATTAGTTGACTTACGGCAACCGATACGACGC | 0.213 | 0.066 | 0.174 | 0.412 | 0.908 | -0.179 | 1.09 | 0.0509 | 0.212 | 0.113
ACATGTAGGTTACATCCGGGTCATTCAGGCTATG | 2.53 | 4.55 | 1.49 | 3.15 | 1.14 | 4.15 | 4.27 | 3.99 | 1.47 | 2.91
CCTCGGAGGACAACAGGAGGTCACAGCTGCCAGA | 2.75 | 3.93 | 3.82 | 2.82 | -0.268 | 3.42 | 1.76 | 2 | -0.188 | 1.1
ACTAGTTGGTCAGCTGAGGTCTCACACAATTCGG | 0.132 | -0.314 | -0.301 | -0.188 | -0.19 | 0.142 | 0.384 | 0.246 | -0.202 | 0.00207
AGAACGAGGGAACGCTGAGTTGATAGCAGAGTAG | -0.288 | -0.46 | -0.611 | -0.674 | -0.803 | -0.499 | 0.464 | -0.265 | -0.0206 | -0.332
GCAGACAGGTGAAACGCAGGTAAATCAGGGTGGC | -0.326 | -0.128 | -0.519 | -0.258 | -0.862 | 0.983 | 0.513 | -0.213 | -0.632 | -0.346
GCTATTAGTTGAAAGGGCAACTGAATGATTCTCG | 0.614 | 0.896 | 0.18 | 1.1 | 0.073 | 2.51 | 2.65 | 4.03 | 2.6 | 4.54
AGAATGAGCTTATTAAGATCAGGGAATTGCGGTC | -0.612 | -0.88 | -0.374 | -0.82 | -0.756 | -0.52 | 0.00552 | -0.444 | -0.148 | -0.365
CGAACGAGGGCGTGAGTTGATAGCAAATGCCGAT | -0.128 | -0.241 | -0.781 | -0.468 | -0.878 | 0.0145 | 0.401 | 0.0824 | -0.205 | -0.084
TCGAGTAGGTTAGTCGGGGCAGTCAGCCAACATA | 0.0181 | -0.31 | -0.676 | 0.0169 | -0.869 | 0.556 | -0.388 | 0.946 | 0.987 | 0.955
CCAGACCGGTGAGAAGGTAACTCAGCCTCGATTA | -0.29 | 0.0278 | 0.205 | -0.175 | -0.35 | -0.101 | -0.0328 | -0.307 | -0.601 | -0.547
AATACAGGGTCACTATGCCAGAGTAGGTACGAAT | 5.56 | 4.68 | 1.16 | 3.79 | 1.06 | 5.44 | 6.37 | 4.87 | 2.05 | 3.73
TCGAGTAGGTTACCAATGGGGCATTTAGCTTTCT | 0.00953 | 1.35 | -0.662 | 1.09 | -0.721 | 1.22 | 0.144 | 1.33 | 1.33 | 1.2
CATTCAGGGTCAGCTAGGCCAGAGTAGGGACGGC | 5.24 | 4.08 | 0.181 | 2.92 | 1.42 | 4.82 | 3.87 | 3.94 | 1.29 | 2.81
CAAACTAGGTCAAGTTCAAAGTCGGTTTGTGCCA | 5.99 | 4.84 | 4.22 | 3.64 | 1.37 | 5.81 | 8.91 | 7.48 | 5.88 | 7.46
AGGCAAAGTTCAGGACGAGGTAACGTAAAGCACG | 4.22 | 3.64 | 1.15 | 1.9 | 0.202 | 3.37 | 3.33 | 4.04 | 1.44 | 3.05
TCTAGTTGGTCACGGAGGTTACACACGACGGGTA | 1.01 | 1.19 | 0.54 | 1.12 | 0.211 | 1.96 | 1.7 | 2.35 | 3.22 | 2.73
